From PubChem BioAssay (NCATS)
Inconclusive results are not listed. A call without a number means that no potency is given here. Unmarked numbers belong to inactive results. Active and inactive are the calls of the source. Calls come from the whole dose curve; as a rule, active = well fitted curve in the direction sought with a large enough effect; inconclusive = small, poorly fitted or top-dose-only effect, or another doubt; inactive = no such curve, though single readings can be large; an effect the other way counts as inactive or inconclusive.

Key:
[1] = qHTS Assay for Identifying Gametocytocidal Compounds (AID 743244); note: potency is the fitted concentration of half-maximal effect;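 for max response: actives lower the fluorescent signal which means gametocytes are killed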; settings: P. falciparum 3D7 stage III-V gametocytes, alamarBlue, 72 h; max response: hits give low values
In short: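 Fluorescence at Ex 525/Em 598 nm, recorded 24 h after alamarBlue addition, reports residual metabolic activity of 3D7 gametocytes (stages III–V) following 72 h compound exposure at 37 °C, 5% CO2.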

[2] = P-glycoprotein substrates identified in KB-8-5-11 adenocarcinoma cell line, qHTS therapeutic library screen (AID 1346987); settings: KB-8-5-11 (P-gp overexpressing) viability, CellTiter-Glo, 72 h; series mostly up to 44.5 µM; note: nearly all actives have a fitted effect of over 65% in size
In short: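 KB-8-5-11: colchicine-selected sub-line of KB-3-1 over-expressing P-gp; assay medium lacked colchicine. 72 h drug exposure at 37 degree C, CellTiter-Glo.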

Q: With O=C(Cn1c(=O)sc2ccc(Cl)cc21)N1CCN(CCO)CC1 as the compound, how does the max response [1] read?
A: -8.47%

Q: What about the Potency [2] of the same compound?
A: inactive

Q: For O=C(O)[C@@H](O)[C@H](O)[C@H](O)[C@@H](O)C(=O)O (tested in a mixture with another compound), which max response [1] is on record?
A: 5.9%

Q: And the Potency [2]?
A: inactive

Q: Which max response [1] does the source give for CS(=O)(=O)Nc1cc2occ(NC=O)c(=O)c2cc1Oc1ccccc1 here?
A: -2.7%

Q: What about the Potency [2] of the same compound?
A: inactive

Q: Which max response [1] does the source give for O.O=C([O-])CC([S-])C(=O)[O-].[Au+].[Na+].[Na+] (stereo unspecified) here?
A: -19.1%

Q: And the Potency [2]?
A: inactive

Q: With CCC(=O)OCC(=O)[C@@]1(OC(=O)CC)[C@@H](C)C[C@H]2[C@@H]3CCC4=CC(=O)C=C[C@]4(C)[C@@]3(Cl)[C@@H](O)C[C@@]21C as the compound, how does the max response [1] read?
A: 0.406%

Q: And the Potency [2]?
A: inactive

Q: Which max response [1] does the source give for C[N+](C)(CCCCCC[N+](C)(C)C1c2ccccc2-c2ccccc21)C1c2ccccc2-c2ccccc21 here?
A: -0.956%

Q: And the Potency [2]?
A: inactive

Q: Which results are given for COc1ccc(CNCC(O)COc2ccc3[nH]c(=O)ccc3c2)cc1OC (stereo unspecified)?
A: max response [1]: -1.67%; Potency [2]: inactive

Q: For O=P(O)(O)C(O)(Cc1cnc2ccccn12)P(=O)(O)O, which max response [1] is on record?
A: -4.82%

Q: And the Potency [2]?
A: inactive

Q: Which max response [1] does the source give for CCCC(CCC)C(N)=O here?
A: -4.93%

Q: What about the Potency [2] of the same compound?
A: inactive

Q: For c1ccc2c(CCC3CCNCC3)c[nH]c2c1, which max response [1] is on record?
A: -9.29%

Q: What about the Potency [2] of the same compound?
A: inactive

Q: What does the source list for Cc1cc(Nc2ccccc2C(=O)O)ccc1Cl?
A: max response [1]: -23.6%; Potency [2]: inactive

Q: With COc1ccc(C2NC(=S)N3C(c4ccc(OC)c(OC)c4)NC(=S)N23)cc1OC (stereo unspecified) as the compound, how does the Potency [1] read?
A: 2.3 nM (active)

Q: And the Potency [2]?
A: inactive

Q: What does the source list for O=C(OCCO)c1ccccc1O?
A: max response [1]: 18.8%; Potency [2]: inactive
